High-throughput results: PubChem, The Scripps Research Institute Molecular Screening Center
TEAD-YAP block: TEAD-YAP interaction inhibition; HEK-TIYL cells, TEAD-Gal4/YAP UAS-luciferase luminescence; 640,000 compounds, 1.4% hits; inhibition, % at 9.12 µM; AID 1259422; in the data active means inhibition above about 32%;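 further: 0% = median of test compound wells and 100% = reference inhibitor wells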
GPR151 activ: human GPR151 activation | activation, % at 11.2 µM | PathHunter beta-arrestin GPR151 cells, luminescence | AID 1508602 | Q8TDV0 | 650,000 compounds, 1% hits; in the data active means activation above about 4.9%;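 further: 0% = median of compound wells and 100% = cells with positive control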
Target sequence (Q8TDV0 whole entry, looked up): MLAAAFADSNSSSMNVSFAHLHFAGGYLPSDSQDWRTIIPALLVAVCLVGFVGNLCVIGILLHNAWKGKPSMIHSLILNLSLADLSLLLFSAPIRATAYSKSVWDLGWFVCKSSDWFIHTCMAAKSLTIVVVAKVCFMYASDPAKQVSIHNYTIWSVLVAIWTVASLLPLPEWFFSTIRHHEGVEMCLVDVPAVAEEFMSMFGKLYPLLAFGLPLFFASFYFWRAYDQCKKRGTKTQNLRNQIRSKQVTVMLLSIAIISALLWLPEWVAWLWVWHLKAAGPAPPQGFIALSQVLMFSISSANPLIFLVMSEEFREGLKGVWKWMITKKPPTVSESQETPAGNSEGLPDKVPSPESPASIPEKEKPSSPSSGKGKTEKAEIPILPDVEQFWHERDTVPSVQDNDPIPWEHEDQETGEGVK
MITF primary: blocks human microphthalmia-associated transcription factor; AID 1259374; 650,000 compounds, 0.91% hits; AlphaScreen MITF homodimerization, bead proximity signal; inhibition, % at 2.6 µM; in the data active means inhibition above about 50%;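 further: 0% = vehicle wells with protein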
FBW7 activator: human FBW7 E3 ligase activation, primary screen; Q969H0; AlphaScreen FBW7–phospho-cyclin E peptide binding, activator screen; normalized activity (activation), % at 26.1 µM; 650,000 compounds, 0.13% hits; in the data active means normalized activity above about 1.9%;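 further: purified mutant Fbw7 with reduced substrate affinity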
MITF inh conf: human MITF inhibition, confirmation; shares compounds with MITF primary; AlphaScreen MITF homodimerization, biotin/His-MITF beads; inhibition, % at 2.6 µM; 4,700 compounds, 16% hits; AID 1259372;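 active means inhibition above a cutoff derived from the DMSO control wells, cut at about 28% in these data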;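 further: 0% = MITF dimer wells with DMSO only; inhibitors lower the bead chemiluminescence by keeping MITF from dimerizing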
AlphaScreen DR: counter-screen: compounds optically interfering with AlphaScreen; shares compounds with MITF primary; AlphaScreen optical interference counterscreen, cell-free; IC50, µM; 480 compounds, 6% hits; AID 1259373; call rule not given here
AlphaScreen intf2: counter-screen: compounds optically interfering with AlphaScreen; 4,700 compounds, 7.6% hits; LysRS AlphaScreen counterscreen, signal interference, triplicate; shares compounds with MITF primary; AID 1259376; inhibition, % at 2.6 µM;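 active means inhibition above a cutoff derived from the DMSO control wells, cut at about 30% in these data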
Numbers without * were called inactive; / = no result given. Shown are actives, neighbours in structure and some others; about 3.5% of the full set was active somewhere.

SMILES	TEAD-YAP block	GPR151 activ	MITF primary	FBW7 activator	MITF inh conf	AlphaScreen intf2	others
COc1ccc(CN2CCN(Cc3ccc(OC)c(Br)c3)CC2)cc1	10	0	62*	0	14	-3
COc1cccc(CN2CCN(C3CCC(C)CC3)CC2)c1OC (stereo not drawn)	-12	-1	70*	0	17	-3
O=C(O)CCCCCn1c(SCc2nc3ccccc3[nH]2)nc2ccsc2c1=O	-6	0	61*	0	-11	-7
Cc1ccc(Cl)cc1NC(=O)CSc1nc2ccc(NC(=O)CCc3ccccc3)cc2s1	-7	2	-14	0	/	/
CC1CN(c2ncnc(N)c2[N+](=O)[O-])CC(C)O1 (stereo not drawn)	28	0	9	0	/	/
O=C1NC(=O)/C(=C\c2ccc(O)cc2O)S1	-23	1	83*	0	81*	-6	AlphaScreen DR=>6.5
Cc1nc(SCC(=O)NCCc2ccccc2)[nH]c(=O)c1C#N	13	0	-4	0	/	/
CC(NC(=O)CCCn1c(=O)[nH]c2ccsc2c1=O)C12CC3CC(CC(C3)C1)C2 (stereo not drawn)	-5	1	2	0	/	/
COc1ccc(C[C@@H]2NC(=O)[C@H]3CN(C(=O)NC4CCCCC4)CCN3C2=O)cc1	7	1	73*	1	62*	-4	AlphaScreen DR=>6.5
COc1ccc(CN2CCN(Cc3ccccc3F)CC2)cc1OC	-6	-2	79*	1	8	6
Cc1ccc(O)c(NC(=O)c2ccc(Br)o2)c1	-31	-1	-3	0	/	/
CC1CCN(Cc2ccc(O)c3ncccc23)CC1	41*	1	83*	0	97*	100*
O=c1nc2n(c3ccccc13)Cc1ccccc1-2	10	2	-1	0	/	/
CCOC(=O)c1ccc(Br)c(S(=O)(=O)N2CCCCC2)c1	-6	2	-9	0	/	/
COc1cccc(CNC(=O)CCC2CCCN(C(=O)c3cnsn3)C2)c1 (stereo not drawn)	-3	-2	-19	0	/	/
Cc1ccc(CNc2nc3c(c(=O)[nH]c(=O)n3C)n2CC(O)CO)cc1 (stereo not drawn)	2	0	6	0	/	/
O=C(Nc1ccccc1)c1cc2cc(Br)ccc2oc1=Nc1ccc(C(F)(F)F)cc1	-7	1	3	0	/	/
O=C(NCCN1CCOCC1)c1cccc(N2CCN(c3ccccn3)CC2)n1	-4	-1	-6	0	/	/
CC1CCN(CC(=O)Nc2ccccc2N2CCOCC2)CC1	5	-1	69*	0	1	17
O=C(NCc1nc(-c2ccccc2)cs1)C1CC(CCc2ccccc2)=NO1 (stereo not drawn)	5	-1	13	0	/	/
CCOC(=O)C1CCN(Cc2cn[nH]c2-c2ccccc2)CC1	-2	-1	55*	0	-14	11
OCCOCCN1CCN(Cc2ccc(F)c(Br)c2)CC1	4	1	81*	0	-12	0
COc1cccc(CN2CCN(Cc3ccc(OC)c(Br)c3)CC2)c1	2	0	66*	0	13	9
COc1ccccc1C(NC(=O)Cc1ccccc1)c1ccc2cccnc2c1O (stereo not drawn)	29	0	22	-1	/	/
CC(C)n1cnc2c(NCCc3ccc(O)cc3)nc(-c3ccccc3)nc21	15	-1	2	0	/	/
SMILES	TEAD-YAP block	GPR151 activ	MITF primary	FBW7 activator	MITF inh conf	AlphaScreen intf2	others
O=S(=O)(c1ccc2ccccc2c1)N1CCN(Cc2ccncc2)CC1	1	1	79*	0	11	0
COc1ccc(CNC2CC(C)N(C)CC2C)cc1 (stereo not drawn)	-8	0	-1	0	/	/
COc1ccc(CNC(=O)c2c(O)c3c([nH]c2=O)CCCC3)cc1	-4	-1	51*	1	7	15
COc1cc2c(cc1CN1CCN(C(=O)c3cc(OC)c(OC)c(OC)c3)CC1)OCO2	5	0	53*	0	12	9
CCn1nc(C)c([C@@H]2C[C@H]3CN(Cc4cccc(OC)c4)C(=O)[C@]34CCCN24)c1C	-1	0	0	0	/	/
CCN1C=CC(=C(/C=C2\C=CC=CC2=O)CS(=O)(=O)O)C=C1	3	0	65*	0	3	-1
